In all, about 310,000 compounds went through this assay and about 14,000 (4.5%) showed an effect of 50% or more. The effect is printed as a negative number. What follows is part of a selection rich in strong results, with near analogues and random picks from the rest.
molecular target: human ether-à-go-go-related gene (hERG) potassium channel (human, UniProt Q12809); test: primary screen, population patch clamp on CHO cells stably expressing hERG; higher = less effect of the substance
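Further: peak tail current of the secondary pulse compared with the same well before compound.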

Chain of human ether-à-go-go-related gene (hERG) potassium channel (Q12809 whole entry, looked up): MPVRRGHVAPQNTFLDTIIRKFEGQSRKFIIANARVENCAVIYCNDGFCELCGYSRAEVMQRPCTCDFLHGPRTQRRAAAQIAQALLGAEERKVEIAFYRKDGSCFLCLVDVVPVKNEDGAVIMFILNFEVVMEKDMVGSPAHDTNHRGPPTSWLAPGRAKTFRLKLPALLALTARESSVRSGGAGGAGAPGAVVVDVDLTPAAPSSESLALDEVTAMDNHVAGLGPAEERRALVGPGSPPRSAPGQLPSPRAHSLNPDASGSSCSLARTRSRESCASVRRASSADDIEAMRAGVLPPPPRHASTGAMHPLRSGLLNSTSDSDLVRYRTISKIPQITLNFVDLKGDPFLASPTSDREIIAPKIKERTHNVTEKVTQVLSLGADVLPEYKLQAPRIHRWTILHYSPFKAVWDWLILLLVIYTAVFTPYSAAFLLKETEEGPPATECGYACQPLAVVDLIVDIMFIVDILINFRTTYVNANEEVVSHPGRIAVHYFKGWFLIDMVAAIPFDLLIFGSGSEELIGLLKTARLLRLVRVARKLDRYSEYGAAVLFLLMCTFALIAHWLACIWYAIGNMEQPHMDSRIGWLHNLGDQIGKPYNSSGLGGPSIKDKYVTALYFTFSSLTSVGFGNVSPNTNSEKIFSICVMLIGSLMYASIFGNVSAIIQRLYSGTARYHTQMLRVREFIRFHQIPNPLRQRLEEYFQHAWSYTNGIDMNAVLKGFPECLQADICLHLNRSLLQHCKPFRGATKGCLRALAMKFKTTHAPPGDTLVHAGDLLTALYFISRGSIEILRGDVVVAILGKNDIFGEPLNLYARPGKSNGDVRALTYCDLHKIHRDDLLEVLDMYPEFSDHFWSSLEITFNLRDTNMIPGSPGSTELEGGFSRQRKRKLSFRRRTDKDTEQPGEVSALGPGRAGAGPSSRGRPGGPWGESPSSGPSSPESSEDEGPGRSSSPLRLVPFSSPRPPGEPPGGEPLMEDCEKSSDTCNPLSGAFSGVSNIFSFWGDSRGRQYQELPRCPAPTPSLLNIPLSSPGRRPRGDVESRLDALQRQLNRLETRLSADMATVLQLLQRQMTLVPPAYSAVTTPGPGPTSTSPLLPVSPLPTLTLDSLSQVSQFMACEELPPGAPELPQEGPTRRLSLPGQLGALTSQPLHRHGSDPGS

Compared with `COc1cccc(-c2cccc(NC(=O)C3CCN(C4CCC4)CC3)c2)c1`, `COc1cccc(-c2cccc(NC(=O)C3CCN(C4CCOCC4)CC3)c2)c1` is higher in “hERG current change (%, negative = inhibition) at 10uM” value: -51.7% for the first, -42% for the second.

First: COc1cccc(NC(=O)C2CCC2)c1
Second: COc1ccc(-c2ccc3nnc(SCC(=O)NCC4CCCO4)n3n2)cc1 (centres unmarked)
The “hERG current change (%, negative = inhibition) at 10uM” value of the first is higher: 8.83% for the first, -9.98% for the second.

Going from `CCN(CC)CC(C)CNC(=O)C1(O)c2ccccc2NC(=O)N1c1ccc(Cl)c(Cl)c1` (centres unmarked) to `CCN(C(=O)COC(=O)c1cc(S(=O)(=O)Nc2c(C)n(C)n(-c3ccccc3)c2=O)ccc1Cl)C1CCCCC1`, the “hERG current change (%, negative = inhibition) at 10uM” value falls from 3.31% to -49.9%.

Compared with `COc1ccc(OCC(O)CNC(=O)Nc2cc(C)cc(C)c2)cc1` (centres unmarked), `Cc1ccc(CNC(=O)COC(=O)CSc2ccc(Br)cc2C)cc1` is higher in “hERG current change (%, negative = inhibition) at 10uM” value: 0.613% for the first, 10.9% for the second.

Going from `Cc1cc(C(=O)N/N=C/c2ccco2)n[nH]1` to `Cn1cccc1C(=O)N/N=C/c1c(Cl)cccc1Cl`, the “hERG current change (%, negative = inhibition) at 10uM” value falls from 31.6% to 3.26%.

Going from `CC(=O)c1ccc(C(=O)N2CCCC(C(=O)c3cc(F)ccc3F)C2)s1` (centres unmarked) to `Cc1cc(C)cc(C(=O)N(C)C2CCCN(Cc3ccccc3F)C2)c1` (centres unmarked), the “hERG current change (%, negative = inhibition) at 10uM” value falls from 2.88% to -13%.

First: Cl.Cn1nnnc1SCCNCc1ccccc1OCc1ccc(Cl)cc1
Second: Cl.Cn1nnnc1SCCNCc1ccccc1OCc1ccc(F)cc1
The “hERG current change (%, negative = inhibition) at 10uM” value of the first is lower: -53.4% for the first, -29.6% for the second.

Going from `COc1cc(CNCCSc2nnnn2C)cc(Br)c1OCc1ccccc1.Cl` to `CCOc1cc(CNCCSc2nnnn2C)cc(Br)c1OCc1ccccc1.Cl`, the “hERG current change (%, negative = inhibition) at 10uM” value rises from -56.3% to -23.1%.

Going from `Cn1nnnc1SCCNCc1ccccc1OCc1ccccc1` to `COc1cc(CNCCSc2nnnn2C)cc(Br)c1OCc1ccc(F)cc1.Cl`, the “hERG current change (%, negative = inhibition) at 10uM” value falls from -9.36% to -43.9%.

Compared with `CCOC(=O)c1ccc(S(=O)(=O)N2CCN(CCC#N)CC2)cc1`, `CCN1CCN(c2ccc(S(=O)(=O)N3CCOCC3)cc2NC(=O)c2ccc(C)c(C)c2)CC1` is lower in “hERG current change (%, negative = inhibition) at 10uM” value: -14.7% for the first, -40% for the second.

Going from `Cc1nnc(Nc2ccc(O)cc2)[nH]c1=O` to `Cc1c(Cl)c([N+](=O)[O-])nn1CCCC(=O)Nc1cccc(O)c1`, the “hERG current change (%, negative = inhibition) at 10uM” value falls from 27.7% to -10.8%.

First: CCN1CCN(c2ccc(S(=O)(=O)N3CCOCC3)cc2NC(=O)c2ccc(F)cc2Cl)CC1
Second: CCN1CCN(c2ccc(S(=O)(=O)N3CCOCC3)cc2NC(=O)c2ccc(Cl)cc2Cl)CC1
The “hERG current change (%, negative = inhibition) at 10uM” value of the first is higher: -35.7% for the first, -38.4% for the second.

Compared with `CCN1CCN(c2ccc(S(=O)(=O)N3CCOCC3)cc2NC(=O)c2ccc(Cl)s2)CC1`, `CCN1CCN(c2ccc(S(=O)(=O)N3CCOCC3)cc2NC(=O)c2ccccc2SC)CC1` is lower in “hERG current change (%, negative = inhibition) at 10uM” value: -57.1% for the first, -60.1% for the second.

Going from `CCN1CCN(c2ccc(S(=O)(=O)N3CCOCC3)cc2NC(=O)c2ccccc2OC(F)F)CC1` to `O=S(=O)(c1ccc(Br)c2ccccc12)N1CCOCC1`, the “hERG current change (%, negative = inhibition) at 10uM” value rises from -42.5% to -11.8%.

First: C/C(=N/OC(=O)c1c(-c2c(Cl)cccc2Cl)noc1C)c1cnccn1
Second: Cc1onc(-c2ccccc2Cl)c1-c1nc(-c2ccncc2)no1
The “hERG current change (%, negative = inhibition) at 10uM” value of the first is higher: -1.72% for the first, -10.9% for the second.

First: Cc1nc(NCc2ccccc2)c2cc[nH]c2n1
Second: Cc1cnc(C(=O)OC(C)C(=O)NCc2ccccc2)cn1 (centres unmarked)
The “hERG current change (%, negative = inhibition) at 10uM” value of the first is higher: 21% for the first, 3.99% for the second.

Going from `Cc1nc2sc(C(c3cccc(F)c3)N3CCCCC3)c(O)n2n1` (centres unmarked) to `Cn1c(SCC(=O)N2CCCCCC2)nc2c([nH]c3ccccc32)c1=O`, the “hERG current change (%, negative = inhibition) at 10uM” value rises from 4.79% to 6.91%.

First: O=C(NCC1CCCO1)c1ccc(Cn2c(=S)[nH]c3ccccc3c2=O)cc1 (centres unmarked)
Second: COc1ccccc1N1CCN(Cc2ccc(F)cc2)CC1
The “hERG current change (%, negative = inhibition) at 10uM” value of the first is higher: 18.2% for the first, -14.7% for the second.

Compared with `CN1CCN(C(=O)/C(=C/c2cn(S(=O)(=O)N(C)C)c3ccccc23)NC(=O)c2ccccc2Cl)CC1`, `Cc1c(NS(=O)(=O)c2ccc(Cl)c(C(=O)OC(C)C(=O)N3CCOCC3)c2)c(=O)n(-c2ccccc2)n1C` (centres unmarked) is lower in “hERG current change (%, negative = inhibition) at 10uM” value: 20.2% for the first, 5.07% for the second.

Going from `COc1cc(/C=C/c2ccc3cccc(O)c3n2)ccc1O` to `COc1ccccc1N1CCN(CCCCOc2cccc3ccccc23)CC1.Cl`, the “hERG current change (%, negative = inhibition) at 10uM” value falls from -0.305% to -32.8%.

Going from `Cc1cc(C)nc(Nc2nc(C)c3cc4c(cc3n2)OCO4)n1` to `CCn1c(COc2ccc(Cl)cc2)nnc1SCC(=O)Nc1ccc2c(c1)OCO2`, the “hERG current change (%, negative = inhibition) at 10uM” value rises from -3.78% to 3.98%.

First: COc1cc(N2C(=O)c3ccccc3C2=O)c(Cl)cc1C(=O)OCC(=O)N1CCOCC1
Second: COc1cc(N2C(=O)c3ccccc3C2=O)c(Cl)cc1C(=O)OCC(=O)N(C)C
The “hERG current change (%, negative = inhibition) at 10uM” value of the first is higher: -9.43% for the first, -28.5% for the second.

Going from `Cc1c(NS(=O)(=O)c2ccc(Cl)c(C(=O)OCC(=O)NCc3ccco3)c2)c(=O)n(-c2ccccc2)n1C` to `Cc1c(NS(=O)(=O)c2ccc(Cl)c(C(=O)OC(C)C(=O)NCc3ccco3)c2)c(=O)n(-c2ccccc2)n1C` (centres unmarked), the “hERG current change (%, negative = inhibition) at 10uM” value falls from -51.9% to -77.5%.

Going from `CCN(Cc1ccccc1)C(=O)COC(=O)c1cc(S(=O)(=O)Nc2c(C)n(C)n(-c3ccccc3)c2=O)ccc1C` to `CCN(Cc1ccccc1)C(=O)C(C)OC(=O)c1cc(S(=O)(=O)Nc2c(C)n(C)n(-c3ccccc3)c2=O)ccc1C` (centres unmarked), the “hERG current change (%, negative = inhibition) at 10uM” value rises from -74.9% to -19.3%.

First: CN(c1ccccc1)S(=O)(=O)c1ccc(Cl)c(C(=O)OCC(=O)NCc2ccco2)c1
Second: COc1cc(N2C(=O)c3ccccc3C2=O)c(Cl)cc1C(=O)OCC(=O)NCc1ccco1
The “hERG current change (%, negative = inhibition) at 10uM” value of the first is higher: -25% for the first, -56.1% for the second.

Compared with `Cc1c(NS(=O)(=O)c2cc(C(=O)NCc3ccco3)cc(Cl)c2Cl)c(=O)n(-c2ccccc2)n1C`, `Cc1ccc(S(=O)(=O)Nc2c(C)n(C)n(-c3ccccc3)c2=O)cc1C(=O)OC(C)C(=O)N(C)c1ccccc1` (centres unmarked) is higher in “hERG current change (%, negative = inhibition) at 10uM” value: -39.5% for the first, -10.5% for the second.

First: Brc1ccc(CN2CCN(c3ccccn3)CC2)s1
Second: COc1ccccc1N1CCN(CCCOc2ccc(F)cc2)CC1
The “hERG current change (%, negative = inhibition) at 10uM” value of the first is higher: -5.6% for the first, -71.8% for the second.

Going from `Cc1cccc(-n2nc3c([n+]2[O-])CCc2nonc2-3)c1C` to `Cc1cccc2c3c([nH]c12)CCN(C)C3`, the “hERG current change (%, negative = inhibition) at 10uM” value falls from 11.4% to 10%.

Compared with `O=C(CSc1ccc(Br)cc1)NC1CCS(=O)(=O)C1` (centres unmarked), `CN1CCN(CCCCOc2ccc(F)cc2)CC1` is lower in “hERG current change (%, negative = inhibition) at 10uM” value: 5.33% for the first, 0.265% for the second.

First: CCCN(CCC)C(=S)Nc1cc(C(=O)OC)ccc1C(=O)OC
Second: Cc1c(Cl)c([N+](=O)[O-])nn1CCCC(=O)Nc1cccc(Cl)c1
The “hERG current change (%, negative = inhibition) at 10uM” value of the first is higher: -38.2% for the first, -51.7% for the second.

Compared with `Cc1nn(Cc2ccc(Cl)cc2Cl)c(C)c1NC(=O)Cn1nc([N+](=O)[O-])c(Cl)c1C`, `Cc1nn(Cc2ccc(Cl)cc2)c(C)c1NC(=O)Cn1nc([N+](=O)[O-])c(Cl)c1C` is higher in “hERG current change (%, negative = inhibition) at 10uM” value: 1.33% for the first, 2.42% for the second.

Going from `Cc1nn(Cc2ccc(Cl)cc2)c(C)c1NC(=O)CCCn1nc(C)c([N+](=O)[O-])c1C` to `Cc1ccc(Cn2nc(C)c(NC(=O)CCCn3nc(C)c([N+](=O)[O-])c3C)c2C)cc1`, the “hERG current change (%, negative = inhibition) at 10uM” value rises from -64.5% to -10.9%.

Going from `Cc1nn(Cc2ccccc2)c(C)c1NC(=O)CCCn1nc(C)c([N+](=O)[O-])c1C` to `Cc1nn(Cc2ccccc2)c(C)c1NC(=O)CCCn1nc([N+](=O)[O-])c(Cl)c1C`, the “hERG current change (%, negative = inhibition) at 10uM” value falls from -16.3% to -43%.

First: Cc1nn(Cc2ccc(Cl)cc2)c(C)c1NC(=O)CCCn1nc([N+](=O)[O-])c(Cl)c1C
Second: Cc1ccc(Cn2nc(C)c(NC(=O)CCCn3nc([N+](=O)[O-])c(Cl)c3C)c2C)cc1
The “hERG current change (%, negative = inhibition) at 10uM” value of the first is lower: -64% for the first, -50.7% for the second.

Going from `Cc1nn(Cc2ccc(Cl)cc2Cl)c(C)c1NC(=O)CCl` to `Cc1nn(Cc2ccc(Cl)cc2Cl)c(C)c1NC(=O)NC12CC3CC(CC(C3)C1)C2`, the “hERG current change (%, negative = inhibition) at 10uM” value rises from -60.9% to 7.38%.

First: Cc1c(Cl)c([N+](=O)[O-])nn1CCCC(=O)Nc1c(Cl)cccc1Cl
Second: Cc1nn(Cc2c(Cl)cccc2Cl)c(C)c1NC(=O)CCCn1nc([N+](=O)[O-])c(Cl)c1C
The “hERG current change (%, negative = inhibition) at 10uM” value of the first is higher: -8.29% for the first, -19.6% for the second.

Going from `CC1(C)CNC(=O)CC(C)(C)N1` to `COc1cc2c(cc1OC)C(C)N(S(=O)(=O)c1cccs1)CC2` (centres unmarked), the “hERG current change (%, negative = inhibition) at 10uM” value falls from 4.53% to -12.9%.

First: CCn1c(SCC(=O)N2CCCCC2)nc(O)cc1=O
Second: Cc1ccc(C)c(-n2c(Cc3cc(=O)[nH]c(=O)[nH]3)nnc2SCC(=O)NCc2ccco2)c1
The “hERG current change (%, negative = inhibition) at 10uM” value of the first is lower: -7.46% for the first, 4.83% for the second.

Compared with `CCCNC(=O)N1c2ccccc2Sc2ccccc21`, `O=C(Nc1ccc(-c2csc(-c3ccccc3)n2)cc1)c1ccccc1` is higher in “hERG current change (%, negative = inhibition) at 10uM” value: 10.5% for the first, 16.9% for the second.

First: Cc1c(Cl)c([N+](=O)[O-])nn1CCCC(=O)Nc1cccnc1
Second: COc1ccc(CNc2oc(C)nc2C#N)cc1
The “hERG current change (%, negative = inhibition) at 10uM” value of the first is lower: -2.96% for the first, -1.09% for the second.

Compared with `COc1ccccc1N1CCN(CCCCCCOc2ccc(F)cc2)CC1`, `COc1ccccc1N1CCN(CCCCOc2ccc(F)cc2)CC1.Cl` is lower in “hERG current change (%, negative = inhibition) at 10uM” value: -67.2% for the first, -72.8% for the second.

`Cl.Fc1ccc(OCCCCN2CCOCC2)cc1` was tested, and the “hERG current change (%, negative = inhibition) at 10uM” value was -4.81%.

From publication PMC4336329 (PLoS ONE, 2015)
